3T3 cytotox: Cytotoxic Profiling in NIH 3T3 Cell Line of Diverse Libraries Using Quantitative High-Throughput Screening | NIH 3T3 viability, CellTiter-Glo ATP luminescence, 48-72 h | Potency, µM (highest dose often 96.7 µM), hits mostly inhibitors | 94,000 compounds, 4.3% hits | AID 1345082, 2018; further: nearly all actives have a fitted effect of over 55% in size
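NIH 3T3 cells at 400 cells/well received 23 nL of compound by pintool and were incubated 48 or 72 h at 37 °C. Viability was read as ATP-coupled CellTiter-Glo luminescence.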
GPT2 inhibitor: Primary qHTS assay for inhibitors of Glutamate pyruvate transaminase 2 (GPT2). 100,000 compounds, 0.25% hits. Potency, µM (doses to about 57.7 µM), actives largely listed as inhibitors. Alanine aminotransferase 2 (Homo sapiens), Q8TD30. Recombinant GPT2, coupled pyruvate oxidase/HRP Amplex Red fluorescence; further: nearly all actives have a fitted effect of over 60% in size
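Recombinant GPT2 (10ng/uL) with 250uM a-KG and 2mM L-alanine, 30 min at room temperature, in HEPES pH 7.5 buffer. Pyruvate detected by pyruvate oxidase/HRP/Amplex Red fluorescence after 30 min in the dark; AOA (50uM) as positive control.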
hNpr1 antagonist: Natriuretic polypeptide receptor (hNpr1) antagonism - Primary qHTS | Atrial natriuretic peptide receptor 1 (Homo sapiens), P16066 | 76,000 compounds, 1.6% hits | HEK293 hNpr1 GloSensor cGMP, ANP-stimulated luminescence | Potency, µM (titrated, usually from 46.3 µM), actives largely listed as inhibitors; calls by dose curve; further: nearly all actives have a fitted effect of over 60% in size
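HEK293 cells stably expressing human Npr1 and cGMP GloSensor pGS-40F, loaded 2 h with 2% GloSensor reagent, given compound 30 min at room temperature. Luminescence read before and 20 min after 0.1 nM hNppA.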
HEK293 tox: Cytotoxic Profiling in HEK 293 Cell Line of Diverse Libraries Using Quantitative High-Throughput Screening; AID 1345083, 2018; Potency, µM (doses to about 115 µM), most hits filed as inhibitors; 94,000 compounds, 6.6% hits; HEK 293 viability, ATP luminescence (CellTiter-Glo), 48-72 h; further: nearly all actives have a fitted effect of over 60% in size
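Luminescence from cellular ATP, measured with CellTiter-Glo, indicates HEK 293 viability. Cells plated at 250 cells/well are treated with compound for 48 or 72 hr at 37 degree Celsius before reagent addition.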
Luciferase inh: Firefly luciferase inhibition profiling of diverse chemical library using quantitative high-throughput screening | AID 1347043, 2019 | Potency, µM (titrated, usually from 115 µM), hits mostly inhibitors | 76,000 compounds, 2.5% hits | purified P. pyralis luciferase, luminescence, biochemical | Luciferin 4-monooxygenase (Photinus pyralis), P08659; further: nearly all actives have a fitted effect of over 65% in size
Target sequence (P08659 whole entry, looked up): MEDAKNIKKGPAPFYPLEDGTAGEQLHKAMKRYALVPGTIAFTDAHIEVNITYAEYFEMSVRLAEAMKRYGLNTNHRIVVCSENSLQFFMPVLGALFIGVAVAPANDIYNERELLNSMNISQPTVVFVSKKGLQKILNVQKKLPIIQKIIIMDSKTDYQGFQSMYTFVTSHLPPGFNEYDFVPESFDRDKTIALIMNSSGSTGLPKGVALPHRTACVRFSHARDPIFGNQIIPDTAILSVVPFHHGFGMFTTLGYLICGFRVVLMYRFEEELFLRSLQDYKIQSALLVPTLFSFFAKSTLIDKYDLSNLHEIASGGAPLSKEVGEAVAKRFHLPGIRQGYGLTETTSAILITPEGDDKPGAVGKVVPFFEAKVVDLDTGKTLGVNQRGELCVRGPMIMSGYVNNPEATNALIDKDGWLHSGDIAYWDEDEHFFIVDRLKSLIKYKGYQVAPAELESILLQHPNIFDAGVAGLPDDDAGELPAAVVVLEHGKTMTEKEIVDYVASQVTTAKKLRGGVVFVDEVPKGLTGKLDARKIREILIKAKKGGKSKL
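Purified P. pyralis luciferase (10nM final) in 50mM Tris acetate pH 7.5, 10mM Mg acetate, 0.01% Tween-20, 0.05% BSA with 10uM D-luciferin and 10uM ATP. Compounds titrated qHTS. Luminescence imaged on CCD.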
Large screens that a line does not name were inactive. Shown are actives, neighbours in structure and some others; about 10% of the full set was active somewhere. Unless noted, the call rests on the fitted dose curve; in most records, active means well fitted curve in the direction sought with a large enough effect; inconclusive means small, poorly fitted or top-dose-only effect, or another doubt; inactive means no such curve, though single readings can be large; an effect the other way counts as inactive or inconclusive.

CCN1CCN(C(=O)c2cn3cc(-c4ccc(F)cc4)sc3n2)CC1	none (no result: hNpr1 antagonist, Luciferase inh)
O=C(NCC1CC1)c1cccc(OC2CN(Cc3ccc(F)cc3Cl)C2)c1	3T3 cytotox 40µM, hNpr1 antagonist inconclusive, HEK293 tox inconclusive
COc1cccc(-c2cnc([C@@H]3COCCN3Cc3cnc4ccccc4c3)[nH]2)c1	HEK293 tox 100µM
COc1cccc(C(=O)N(C)Cc2cccc(C(F)(F)F)c2)c1	3T3 cytotox inconclusive, HEK293 tox 89µM
CN1C[C@H](C(=O)NCCOc2ccccc2)C[C@H]1c1cccc(C(F)(F)F)c1	3T3 cytotox inconclusive, HEK293 tox 100µM
CC(C)CCN1CCOc2cc(C(=O)Nc3ccc4cn[nH]c4c3)ccc2C1	3T3 cytotox inconclusive, HEK293 tox 89µM, Luciferase inh inconclusive
O=C(Nc1ccc(Cl)cc1)N1Cc2[nH]cnc2C[C@H]1c1nc(-c2ccc3ccccc3c2)no1	3T3 cytotox inconclusive, HEK293 tox inconclusive, Luciferase inh 31.6µM
CN1CCN(C(=O)c2ccc3nnc(-c4cc(C(F)(F)F)cc(C(F)(F)F)c4)n3c2)CC1	none (no result: hNpr1 antagonist, Luciferase inh)
COc1cccc(Nc2ncc3c(n2)C(C)(C(=O)NCCc2ccccn2)CC3)c1 (centres undefined)	3T3 cytotox inconclusive, HEK293 tox 100µM
CN1CCCC2(C1)CN(C)c1ccc(C(=O)Nc3ccccc3)cc12 (centres undefined)	3T3 cytotox inconclusive, HEK293 tox inconclusive
O=C1Cc2c(-c3ccccc3Oc3ccccc3)n[nH]c2CN1CC1CCOCC1	3T3 cytotox inconclusive
O=c1[nH]c(C2CCCN(Cc3ccc(F)cc3)C2)nn1-c1ccccc1 (centres undefined)	GPT2 inhibitor inconclusive
Cn1ncc2c(C(=O)Nc3cccc(Cl)c3)cc(C(C)(C)C)nc21	3T3 cytotox inconclusive, HEK293 tox 63.1µM (no result: hNpr1 antagonist, Luciferase inh)
O=C1CN(Cc2ccc(-c3ccsc3)cc2)CCN1c1cc(Cl)ncn1	3T3 cytotox inconclusive, hNpr1 antagonist inconclusive, HEK293 tox 35µM
CCOc1ccccc1CN1CCC2(CCN(CCc3ccc(OC)cc3)CC2)Oc2ccccc21	3T3 cytotox inconclusive, GPT2 inhibitor inconclusive, HEK293 tox inconclusive
CCCNC(=O)N1CCC(c2ncc(C)n2Cc2ccc(F)cc2)C1 (centres undefined)	none (no result: hNpr1 antagonist, Luciferase inh)
CC(C)CCN1CCC(N2CCN(S(=O)(=O)c3ccc(CC(C)C)cc3)CC2)C1=O (centres undefined)	3T3 cytotox inconclusive, GPT2 inhibitor inconclusive, hNpr1 antagonist inconclusive, HEK293 tox inconclusive
CC(C)Cn1c(=O)c(C(=O)N2CCN(c3ncccn3)CC2)nc2cccnc21	3T3 cytotox inconclusive (no result: hNpr1 antagonist, Luciferase inh)
O=C(NC1C[C@H]2CC[C@@H](C1)N2C(=O)NCCc1ccccc1)c1ccc(F)cc1 (some centres undefined)	HEK293 tox inconclusive (no result: hNpr1 antagonist, Luciferase inh)
COc1ccc(-n2nc(C)c([C@@H]3C=C[C@@H](NCc4ccc(C(C)C)cc4)C3)c2C)cc1	3T3 cytotox 32µM, hNpr1 antagonist inconclusive, HEK293 tox 32µM, Luciferase inh 25µM
Cc1noc(-c2cn(C3CCN(C(=O)Cc4cccc(Cl)c4)CC3)nn2)n1	none
Cc1cc(C)cc(-c2ccc(CN3CCCC3C(=O)NCc3cccc(F)c3)cc2)c1 (centres undefined)	3T3 cytotox inconclusive, HEK293 tox inconclusive (no result: hNpr1 antagonist, Luciferase inh)
CCN1C(=O)Cc2cc(C(=O)NCc3c(C)cc(C)cc3C)ccc21	3T3 cytotox inconclusive, HEK293 tox 40µM
Cc1nn2c(c1-c1ccccc1-c1ccccc1)N(C(=O)Cc1ccc3c(c1)OCO3)CCC2	3T3 cytotox inconclusive, GPT2 inhibitor inconclusive, HEK293 tox inconclusive
O=C(NCC(=O)N1CCC(c2ccccc2)CC1)c1cccc(-c2ccsc2)c1	3T3 cytotox inconclusive, HEK293 tox 35µM (no result: hNpr1 antagonist, Luciferase inh)
NC1CC(c2cc(N3CCN(CCOc4ccccc4)CC3)ncn2)C1 (centres undefined)	3T3 cytotox inconclusive, HEK293 tox 22µM
Cc1cccc(CC(=O)N2CCC3(CC2)CCC(O)(CN(C)C)CC3)c1	Luciferase inh inconclusive
CN1C(=O)[C@@H]2C[C@@H](CN2C2CCC2)Oc2ccccc21	3T3 cytotox 50µM, HEK293 tox 89µM
FC(F)(F)Oc1cccc(CN2CCNc3cc(Nc4cccnc4)ncc3C2)c1	3T3 cytotox inconclusive, HEK293 tox inconclusive, Luciferase inh inconclusive
COc1ccc(OC)c(-c2cnc3[nH]cc(CC(=O)NCc4cccnc4)c3c2)c1	3T3 cytotox inconclusive, hNpr1 antagonist inconclusive, HEK293 tox inconclusive
CC1(c2ccccc2)N(Cc2cccnc2)C(=O)OC12CCN(C(=O)Cc1ccc(Cl)cc1)CC2 (centres undefined)	3T3 cytotox inconclusive, HEK293 tox inconclusive
CCc1nc(NCCc2cc(OC)cc(OC)c2)c2cnn(C)c2n1	3T3 cytotox inconclusive, HEK293 tox inconclusive
CC1CCC2(CC1)NC(=O)N(CC(=O)Nc1ccc(Cl)cc1)C2=O (centres undefined)	3T3 cytotox 11.2µM, HEK293 tox inconclusive
CC(=O)NC1(C)CCN(Cc2ccc(-c3ccccc3Oc3ccccc3)cc2)C1 (centres undefined)	3T3 cytotox 40µM, HEK293 tox 56µM
CN1CCCC2(CCN(C(=O)CCCOc3ccccc3)C2)C1=O (centres undefined)	Luciferase inh 28.2µM
COc1cccc(CNC(=O)Nc2cccn3nc(C)nc23)c1	none
CNC(=O)c1cc(C)nc2onc(C3CCN([S+](=O)([O-])c4c(C)noc4C)CC3)c12	none (no result: GPT2 inhibitor, hNpr1 antagonist, Luciferase inh)
Cc1cccc(NC(=O)Nc2ccc(C)n(CC(=O)O)c2=O)c1	Luciferase inh 16µM
CCC1Oc2ccc(NC(=O)c3ccc4c(c3)OCO4)cc2CN(Cc2ccccc2)C1=O (centres undefined)	HEK293 tox 89µM
O=c1c2nc(OCc3ccc(C(F)(F)F)cc3)ccc2ncn1C1CC1	3T3 cytotox inconclusive, hNpr1 antagonist inconclusive, HEK293 tox inconclusive, Luciferase inh inconclusive
COc1ccccc1N1CCCc2ncc(C(=O)Nc3cccnc3)cc21	3T3 cytotox inconclusive, GPT2 inhibitor inconclusive, HEK293 tox 100µM
O=C(C1CC1)N1CCCC(c2nn(-c3ccc(F)cc3)c(=O)[nH]2)C1 (centres undefined)	HEK293 tox inconclusive
Cc1nn(-c2ccccc2)c2c1C(C)N(CC1CN(C(=O)c3ccc(Cl)nc3)C1)C2=O (centres undefined)	3T3 cytotox inconclusive (no result: GPT2 inhibitor, hNpr1 antagonist, Luciferase inh)

Compound activity as filed in PubChem BioAssay.
